Data as given in the supplement of paper PMC8728848.
Only a selection was taken, and the strongest signals are over-represented in it overall.

What was measured:
Assay in all cases: glycan array binding signal (z-score within array); higher = stronger binding
Conditions in all cases: glycan notation: IUPAC condensed, linker removed
[1] = molecular target: Fuc(a1-2)Gal(b1-3)GalNAc(a1-3)[Fuc(a1-2)]Gal(b1-4)GlcNAc
Method in brief: (§1)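 Columns mapping to the same glycan were averaged after glycan names were converted to IUPAC-condensed notation. The data come from 3228 arrays in the Consortium for Functional Glycomics database, limited to those with an available protein sequence. Binding is reported as a within-array Z-score averaged across arrays of one protein sequence and across linkers.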

[2] = molecular target: Fuc(a1-2)Gal(b1-4)GlcNAc(b1-2)Man(a1-3)[Fuc(a1-2)Gal(b1-4)GlcNAc(b1-2)Man(a1-6)]Man(b1-4)GlcNAc(b1-4)GlcNAc
Method in brief: as §1

[3] = molecular target: Fuc(a1-2)Gal(b1-4)GlcNAc(b1-2)Man(a1-3)[Fuc(a1-2)Gal(b1-4)GlcNAc(b1-2)Man(a1-6)]Man(b1-4)GlcNAc(b1-4)[Fuc(a1-6)]GlcNAc
Method in brief: as §1

[4] = molecular target: Fuc(a1-2)Gal(b1-4)GlcNAc(b1-6)GalNAc
Method in brief: as §1

[5] = molecular target: Fuc(a1-2)Gal6S(b1-3)GlcNAc6S
Method in brief: as §1

[6] = molecular target: Fuc(a1-2)Gal6S(b1-4)Glc6S
Method in brief: as §1

[7] = molecular target: Fuc(a1-2)[Gal(a1-3)]Gal(b1-3)GlcNAc(b1-2)Man(a1-3)[Fuc(a1-2)[Gal(a1-3)]Gal(b1-3)GlcNAc(b1-2)Man(a1-6)]Man(b1-4)GlcNAc(b1-4)[Fuc(a1-6)]GlcNAc
Method in brief: as §1

[8] = molecular target: Fuc(a1-2)[Gal(a1-3)]Gal(b1-4)GlcNAc(b1-2)Man(a1-3)[Fuc(a1-2)[Gal(a1-3)]Gal(b1-4)GlcNAc(b1-2)Man(a1-6)]Man(b1-4)GlcNAc(b1-4)[Fuc(a1-6)]GlcNAc
Method in brief: as §1

[9] = molecular target: Fuc(a1-2)[Gal(a1-3)]Gal(b1-4)[Fuc(a1-3)]GlcNAc
Method in brief: as §1

[10] = molecular target: Fuc(a1-2)[GalNAc(a1-3)]Gal(b1-3)GalNAc(a1-3)[Fuc(a1-2)]Gal(b1-4)GlcNAc
Method in brief: as §1

[11] = molecular target: Fuc(a1-2)[GalNAc(a1-3)]Gal(b1-3)GlcNAc
Method in brief: as §1

[12] = molecular target: Fuc(a1-2)[GalNAc(a1-3)]Gal(b1-3)GlcNAc(b1-2)Man(a1-3)[Fuc(a1-2)[GalNAc(a1-3)]Gal(b1-3)GlcNAc(b1-2)Man(a1-6)]Man(b1-4)GlcNAc(b1-4)[Fuc(a1-6)]GlcNAc
Method in brief: as §1

[13] = molecular target: Fuc(a1-2)[GalNAc(a1-3)]Gal(b1-3)GlcNAc(b1-3)GalNAc
Method in brief: as §1

[14] = molecular target: Fuc(a1-2)[GalNAc(a1-3)]Gal(b1-3)GlcNAc(b1-6)GalNAc
Method in brief: as §1

[15] = molecular target: Fuc(a1-2)[GalNAc(a1-3)]Gal(b1-4)GlcNAc(b1-2)Man(a1-3)[Fuc(a1-2)[GalNAc(a1-3)]Gal(b1-4)GlcNAc(b1-2)Man(a1-6)]Man(b1-4)GlcNAc(b1-4)GlcNAc
Method in brief: as §1

[16] = molecular target: Fuc(a1-2)[GalNAc(a1-3)]Gal(b1-4)GlcNAc(b1-3)GalNAc
Method in brief: as §1

[17] = molecular target: Fuc(a1-2)[GalNAc(b1-3)]Gal
Method in brief: as §1

Fuc(a1-3)GlcNAc = molecular target: Fuc(a1-3)GlcNAc
Method in brief: as §1

[18] = molecular target: Fuc(a1-3)[GalNAc(b1-4)]GlcNAc6S
Method in brief: as §1

[19] = molecular target: Fuc(a1-3)[GalNAc3S(b1-4)]GlcNAc
Method in brief: as §1

Fuc(b1-3)GlcNAc = molecular target: Fuc(b1-3)GlcNAc
Method in brief: as §1

[20] = molecular target: Gal(a1-3)Gal(b1-4)GlcNAc(b1-3)GalNAc
Method in brief: as §1

[21] = molecular target: Gal(b1-3)GalNAc(a1-3)[Fuc(a1-2)]Gal(b1-4)Glc
Method in brief: as §1

[22] = molecular target: Gal(b1-3)GlcNAc(b1-2)Man(a1-3)[Gal(b1-3)GlcNAc(b1-2)Man(a1-6)]Man(b1-4)GlcNAc(b1-4)[Fuc(a1-6)]GlcNAc
Method in brief: as §1

[23] = molecular target: Gal(b1-4)GalNAc(a1-3)[Fuc(a1-2)]Gal(b1-4)GlcNAc
Method in brief: as §1

Gal(b1-4)Glc = molecular target: Gal(b1-4)Glc
Method in brief: as §1

[24] = molecular target: Gal(b1-4)GlcNAc(b1-2)Man(a1-3)[Gal(b1-4)GlcNAc(b1-2)][GlcNAc(b1-4)]Man(b1-4)GlcNAc(b1-4)GlcNAc
Method in brief: as §1

[25] = molecular target: Gal(b1-4)GlcNAc(b1-3)Gal(b1-4)[Fuc(a1-3)GlcNAc(b1-6)]Gal(b1-4)Glc
Method in brief: as §1

Gal6S(b1-4)Glc = molecular target: Gal6S(b1-4)Glc
Method in brief: as §1

Gal6S(b1-4)GlcNAc6S = molecular target: Gal6S(b1-4)GlcNAc6S
Method in brief: as §1

GlcA(b1-6)Gal = molecular target: GlcA(b1-6)Gal
Method in brief: as §1

[26] = molecular target: GlcNAc(b1-2)Man(a1-3)[GlcNAc(b1-2)Man(a1-6)]Man(b1-4)GlcNAc(b1-4)[Fuc(a1-6)]GlcNAc
Method in brief: as §1

[27] = molecular target: GlcNAc(b1-2)[GlcNAc(b1-4)]Man(a1-3)[GlcNAc(b1-4)][GlcNAc(b1-2)[GlcNAc(b1-6)]Man(a1-6)]Man(b1-4)GlcNAc(b1-4)[Fuc(a1-6)]GlcNAc
Method in brief: as §1

[28] = molecular target: GlcNAc(b1-4)[GlcNAc(b1-6)]GalNAc
Method in brief: as §1

[29] = molecular target: Neu5Ac(a2-3)Gal(b1-4)GlcNAc(b1-2)[Neu5Ac(a2-3)Gal(b1-4)GlcNAc(b1-6)]Man(a1-6)[Neu5Ac(a2-3)Gal(b1-4)GlcNAc(b1-2)Man(a1-3)]Man(b1-4)GlcNAc(b1-4)GlcNAc
Method in brief: as §1

[30] = molecular target: Neu5Ac(a2-3)Gal(b1-4)[Fuc(a1-3)]GlcNAc(b1-3)Gal(b1-4)GlcNAc
Method in brief: as §1

[31] = molecular target: Neu5Ac(a2-3)Gal(b1-4)[Fuc(a1-3)]GlcNAc(b1-3)GalNAc
Method in brief: as §1

[32] = molecular target: Neu5Ac(a2-3)GalNAc(b1-4)GlcNAc
Method in brief: as §1

[33] = molecular target: Neu5Ac(a2-6)Gal(b1-4)GlcNAc(b1-3)Gal(b1-4)[Fuc(a1-3)]GlcNAc(b1-3)Gal(b1-4)[Fuc(a1-3)]GlcNAc
Method in brief: as §1

[34] = molecular target: Neu5Ac(a2-6)Gal(b1-4)GlcNAc(b1-6)[Gal(b1-3)GlcNAc(b1-3)]Gal(b1-4)Glc
Method in brief: as §1

[35] = molecular target: Neu5Ac(a2-6)GlcNAc(b1-4)GlcNAc
Method in brief: as §1

[36] = molecular target: Neu5Ac(a2-8)Neu5Ac(a2-8)Neu5Ac
Method in brief: as §1

[37] = molecular target: Neu5Gc(a2-3)Gal(b1-3)GlcNAc
Method in brief: as §1

Neu5Gc(a2-3)Gal(b1-4)Glc = molecular target: Neu5Gc(a2-3)Gal(b1-4)Glc
Method in brief: as §1

B1: CvGal1 (Crassostrea virginica), A7Y0I5 (protein)
chain: MTYQISKISQPFTSYIPNGLHIGKHLLLRGRVSYGTEAFAINLQQNPEPCNGEVAFHFNPRPGEQQCVRNSFDGGSWMDEERDQPHFPFDEGRSFTLRIEVAEEGFRTYVNGKPYVNFSHRLDLGNVHYLYLTEGAEFYDISYQDRYTLPYKSEIPQQMNVGKAVRIRGASQDNDGFSVNFACDPDNENCAFHFNPRPNEGVVVRNANLGGWGDEERDYEAEFPFHPYNYFDAMFICTDDKYLVHVNDKYFTEFNHRGGVDASSFFNIVGNLDIQDVEYFEPLEDDFVKTIPSGLVKGDVLIFRGFMKPGGDTFSINFMNGYSVEDDIAFHLNPRVGEGQVVMNCCMGGAWGDEEREDIPSPLADREPFEVKVVVKKNKFKVYVNGKKCMKFAARGNLEDIKGVNIKGEAYVYEVKLERKLEDSWEYLPGGFRVGGWVVVQAIPKKGSEGFAINFRTGSDEDSDIAFHFNPRLQENCTIRNSCAGGAWGGEERDQPDFPFEKKDTCEIAIQAQPDRFVTYVNGKRYIEFNHRLPLESITCVELTGRADFFEPKFF
[1]
  glycan array binding signal (z-score): 6.13
[2]
  glycan array binding signal (z-score): 0.157
[3]
  glycan array binding signal (z-score): -0.053
[4]
  glycan array binding signal (z-score): -0.258
[5]
  glycan array binding signal (z-score): -0.213
[6]
  glycan array binding signal (z-score): -0.259
[7]
  glycan array binding signal (z-score): 0.478
[8]
  glycan array binding signal (z-score): 1.42
[9]
  glycan array binding signal (z-score): -0.263
[10]
  glycan array binding signal (z-score): 3.63
[11]
  glycan array binding signal (z-score): 4.14
[12]
  glycan array binding signal (z-score): 4.71
[13]
  glycan array binding signal (z-score): 1.75
[14]
  glycan array binding signal (z-score): 3.97
[15]
  glycan array binding signal (z-score): 6.1
[16]
  glycan array binding signal (z-score): 5.16
[17]
  glycan array binding signal (z-score): -0.306
Fuc(a1-3)GlcNAc
  glycan array binding signal (z-score): -0.088
[18]
  glycan array binding signal (z-score): -0.215
[19]
  glycan array binding signal (z-score): -0.259
Fuc(b1-3)GlcNAc
  glycan array binding signal (z-score): -0.219
[20]
  glycan array binding signal (z-score): -0.197
[21]
  glycan array binding signal (z-score): 3.55
[22]
  glycan array binding signal (z-score): -0.265
[23]
  glycan array binding signal (z-score): 4.11
Gal(b1-4)Glc
  glycan array binding signal (z-score): -0.253
[24]
  glycan array binding signal (z-score): -0.195
[25]
  glycan array binding signal (z-score): -0.264
Gal6S(b1-4)Glc
  glycan array binding signal (z-score): -0.291
Gal6S(b1-4)GlcNAc6S
  glycan array binding signal (z-score): -0.182
GlcA(b1-6)Gal
  glycan array binding signal (z-score): -0.259
[26]
  glycan array binding signal (z-score): -0.3
[27]
  glycan array binding signal (z-score): -0.249
[28]
  glycan array binding signal (z-score): -0.23
[29]
  glycan array binding signal (z-score): -0.283
[30]
  glycan array binding signal (z-score): -0.226
[31]
  glycan array binding signal (z-score): -0.166
[32]
  glycan array binding signal (z-score): -0.277
[33]
  glycan array binding signal (z-score): -0.28
[34]
  glycan array binding signal (z-score): -0.245
[35]
  glycan array binding signal (z-score): -0.303
[36]
  glycan array binding signal (z-score): -0.236
[37]
  glycan array binding signal (z-score): -0.239
Neu5Gc(a2-3)Gal(b1-4)Glc
  glycan array binding signal (z-score): -0.311
